Data: PubChem BioAssay AID485344 (National Center for Advancing Translational Sciences (NCATS), 2010)
Several values for one entry are separate records, joined by “and”; a condition that tells them apart may be missing. Equal entries are not always repeated. Out of some 340,000 compounds screened, about 6,900 (2%) were called active. Cut-off read from the data, not from the text of the source: active = inhibition above about 30%; inactive = below that, where a call was filed. For the sample, actives were picked, then their nearest neighbours and some compounds at random. More than one record can exist for a structure, and the calls need not agree.

biological target: D(2) dopamine receptor (Homo sapiens) (UniProt P14416); assay: HTS Assay for Allosteric Antagonists of the Human D2 Dopamine Receptor: Primary Screen for Antagonists; settings: HEK293 TREx D2 cells, calcium flux, dopamine EC80; at 10 µM; stronger effect = higher value; note: 0% is about no effect
Sequence (P14416 whole entry, looked up): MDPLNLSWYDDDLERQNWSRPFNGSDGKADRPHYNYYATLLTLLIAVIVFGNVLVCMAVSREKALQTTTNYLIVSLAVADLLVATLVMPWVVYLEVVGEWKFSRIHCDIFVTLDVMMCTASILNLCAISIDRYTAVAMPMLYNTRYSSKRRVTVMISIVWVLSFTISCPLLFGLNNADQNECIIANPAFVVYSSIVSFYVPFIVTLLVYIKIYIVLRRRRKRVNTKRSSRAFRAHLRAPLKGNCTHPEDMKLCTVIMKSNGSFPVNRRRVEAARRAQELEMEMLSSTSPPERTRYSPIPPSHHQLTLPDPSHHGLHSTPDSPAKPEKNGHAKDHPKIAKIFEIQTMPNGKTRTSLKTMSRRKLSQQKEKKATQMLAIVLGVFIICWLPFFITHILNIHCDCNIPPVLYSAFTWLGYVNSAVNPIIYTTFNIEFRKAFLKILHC
In short: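 Dopamine at EC80 is the agonist stimulus; test compounds precede it by 180 s. Calcium flux read kinetically in a force-coupled, inducible HEK293 T-REx D2 cell line.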

inhibition, 6.19% (inactive) and 47.1% (active):
CC(C)c1ccc2c(c1)c(SC(C)(C)C)c(CC(C)(C)C(=O)O)n2Cc1ccc(Cl)cc1

inhibition, inactive:
O=S(=O)(Nc1ccc(-n2cnnn2)cc1)c1ccc(Cl)cc1 -3.4%
O=C(CCc1nc(-c2ccccc2)no1)Nc1cccc(C(=O)NC2CC2)c1 -8.46%
S=C(Nc1cccc(Cl)c1)Nc1ccc2c(c1)OCCO2 3.88%
N#Cc1ccc(C(=O)OCC(=O)NC(=O)NC2CCCCC2)cc1 -34.5%
CC(C)C(=O)Nc1c2c(nn1-c1ccccc1)CSC2 7.83%
C=CCN1C(=O)C(O)(CC(=O)c2ccc(Cl)cc2)c2ccccc21 (centres undefined) 0.63%
CCOc1ccc(C(C)=O)cc1COC(=O)CN1C(=O)NC2(CCCC2)C1=O 5.14%
Cc1cccc2c1N(CC(=O)OC(C)C)C(=O)C2=O 0.945%
Cc1ccc(S(=O)(=O)CCC(=O)OCC(=O)NCCc2ccc(S(N)(=O)=O)cc2)cc1 -1.28%
CCCc1nnc(NC(=O)CN2C(=O)c3ccccc3S2(=O)=O)s1 2.63%
COc1ccc2oc(C(=O)OCC(=O)N(CC(C)C)c3c(N)n(Cc4ccccc4)c(=O)[nH]c3=O)c(C)c2c1 -27.2%
CCCCN(C(=O)C1CCC1)c1c(N)n(Cc2ccccc2)c(=O)[nH]c1=O -6.33%
O=C(COC(=O)C1CC2CCCC(C1)C2=O)NC(=O)c1ccccc1 (centres undefined) -17.3%
Cc1nnc(SCC(=O)N/N=C/c2cn(-c3ccccc3)nc2-c2ccc(F)cc2)n1-c1ccccc1 -8.35%
Cc1cccc(N2CCN(C(=O)c3cccc(N4C(=O)C5C6C=CC(C6)C5C4=O)c3)CC2)c1C (centres undefined) -3.04%
COc1ccccc1NC(=O)CSc1nnc(C)n1CC1CCCO1 (centres undefined) -14.5%
CCc1nnc(NC(=O)CCCSc2nc3ccccc3[nH]2)s1 -10.6%
Cc1cccc(NC(=O)C2CCCN(C(=O)NCc3ccccc3)C2)c1C (centres undefined) -14.3%
O=C(c1ccc(Cl)cc1)c1cnc(Nc2ccccc2)s1 -15.9%
COC(=O)c1cc(S(=O)(=O)NCC2CCN(Cc3ccc(Cl)cc3)CC2)cn1C -3.52%
CC1CCCCC12NC(=O)N(CC(=O)OCC(=O)NCc1ccc(F)cc1)C2=O (centres undefined) -29.1%
C=CCc1ccccc1OCC(O)CN1CCN(CCO)CC1 (centres undefined) -21.6%
COc1cc(F)c(C2=CC(=O)CC(C)(C)C2)cc1F -9.82%
COc1cccc(-n2c(Cc3cc(=O)[nH]c(=O)[nH]3)nnc2SCC(=O)Nc2ccccc2)c1 -4.57%
Cc1ccc(S(=O)(=O)CCC(=O)Nc2nnc(CC(C)C)s2)cc1 -13.3%
CSCC(=O)N1CCCC(C(=O)c2cc(F)ccc2F)C1 (centres undefined) -7.86%
CC1CCCCC12NC(=O)N(CC(=O)Nc1ccc(S(=O)(=O)Nc3ncccn3)cc1)C2=O (centres undefined) 14.7%
CCc1ccccc1NC(=O)CN(C)C(=O)c1cc(C2CC2)nn1-c1ccccc1 2.39%
COc1ccc(Cn2c(=S)[nH]c3cc(C(=O)N4CCCCC4)ccc3c2=O)cc1 -3.83%
COc1ccc(S(=O)(=O)N2CCN(CC(=O)N3c4ccccc4CC3C)CC2)cc1OC (centres undefined) -15.7%
CC1(C(=O)OCC(=O)Nc2ncc(Cl)cc2Cl)CC1(Cl)Cl (centres undefined) 11.7%
CCOc1ccc(NC(=O)CN(C)C(=O)Cn2c(=O)cnc3ccccc32)cc1OCC 6.33%
Cc1nn(Cc2ccccc2)c(C)c1C(=O)N1CCN(CC(=O)Nc2ccccc2Cl)CC1 0.422%
COc1ccc(CCC(=O)N2CCN(S(=O)(=O)c3ccc(OC)cc3)CC2)cc1 -16.3%
Nc1nc(SC23CC4CC(CC(C4)C2)C3)ns1 -8.79%
CCCC(=O)Nc1ncnc2c1ncn2[C@@H]1O[C@@H]2OP(=O)(O)OC[C@H]2[C@H]1OC(=O)CCC -4.97%
CNS(=O)(=O)c1ccc(C(=O)NCC(=O)NCCc2ccc3c(c2)OCCO3)cc1 -17.4%
COCC(=O)Nc1c(C(=O)N2CCCC2)oc2ccccc12 -20%
CCOC(=O)c1nnn(-c2nonc2OC)c1-c1ccccc1 1.66%
CCOc1ccc(CC(=O)NCCS(=O)(=O)N2CCN(c3ccccc3)CC2)cc1 -11.3%
COc1ccc(S(=O)(=O)N2CCOCC2)cc1NC(=O)c1ccc(OCC(C)C)c(OC)c1 -9.24%
CCCNC(=O)NC(=O)COC(=O)CC(NC(N)=O)c1ccc(Cl)cc1 (centres undefined) -5.2%
CN1CCN(CCCCOc2cccc3ccccc23)CC1 15.6%
COC(=O)Cc1ccc(OCC(=O)NC2CCCC2)cc1 0.938%
Cc1cc(C(=O)CCC(=O)NNC(=O)c2ccccc2O)c(C)s1 19.4%
O=C(CCC1CCCN(C(=O)Cc2ccc(F)cc2)C1)N1CCN(c2ccccn2)CC1 (centres undefined) -9.86%
O=C(Cc1ccccc1)NCc1ccc(F)cc1 7.68%
CCCCCN(C(=O)CCC(=O)OCCOc1ccc(OC)cc1)c1c(N)n(CCCC)c(=O)[nH]c1=O -2.34%
COc1cc(C2C(C#N)=C(C)NC3=C2C(=O)CC(C)(C)C3)ccc1O (centres undefined) -7.78%
Cc1ccc(Cl)c(OCC(=O)N2CCc3ccccc3C2)c1 2.48%
O=C(COc1ccccc1O)NC1CCCC1 1.67%
COc1cc(OC)cc(-c2c(-c3ccc(F)cc3)c3cc(-c4ccc5cc[nH]c5c4)ccc3n2C)c1 3.65%
Cc1noc(C)c1S(=O)(=O)N(CC(=O)NCc1ccc(Cl)cc1)c1ccc2c(c1)OCO2 1.26%
O=C(OCc1nnc(-c2ccccc2)o1)c1cc(=O)[nH]c2ccccc12 6.34%
O=C(OCc1cc(=O)n2ccsc2n1)C1(c2ccc(Cl)cc2)CC1 29.3%
COc1ccc(NC(=O)CSc2nnc(C3CC3)n2C)cc1S(=O)(=O)N1CCCCC1 -7.07%
CC1CC1C(=O)OCC(=O)Nc1cccc(F)c1 (centres undefined) 17.3%
CCOc1ccc(CC(=O)NC2CCN(Cc3ccccc3)CC2)cc1 7.65%
Cc1nc2ccccc2c(=O)n1NC(=O)c1ccccc1 -7.6%
C/C(=N\NC(=S)NCc1ccccc1)C1CCCCC1 -10.6%
Cc1cccc(C(=O)NCc2nnc(SC(C)C(=O)Nc3nnc(C)s3)n2C)c1 (centres undefined) 8.11%
Cc1ccc(S(=O)(=O)N2CCN(C(=O)CSc3cc(C)ccc3C)CC2)c(C)c1 12.2%
CCOC(=O)N1CCC(Nc2c(NCCN3CCN(c4cccc(Cl)c4)CC3)c(=O)c2=O)CC1 -2.93%
Cc1ccc(C)c(N2CCN(C(=O)CCCCn3c(=O)[nH]c4ccccc4c3=O)CC2)c1 -2.01%
Fc1ccc(NC(=S)N2CCc3[nH]c4ccccc4c3C2)cc1 -0.813%
COC(=O)c1ccc(NS(=O)(=O)c2cc3c4c(c2)C(C)C(=O)N4CCC3)cc1 (centres undefined) 4.01%
O=c1cc(CN2CCN(c3cccc(Cl)c3)CC2)c2cc3c(cc2o1)CCCC3 -7.58%
CCC1(C)NC(=O)N(CC(=O)N2CCN(c3cccc(Cl)c3)CC2)C1=O (centres undefined) 22.3%
Cc1cc(NC(=O)c2cnn3cccnc23)n(-c2ccccc2)n1 5.9%
Cc1nn(CCOc2ccccc2)c(=O)n1-c1ccccc1F 4.74%
CC(=O)N(C)c1ccc(NC(=O)Nc2cccc3ccccc23)cc1 11.1%

inhibition, active:
OC(COc1ccc2c(c1)CCC2)CN1CCN(c2cccc(Cl)c2)CC1 (centres undefined) 39.2%
COC(=O)Cc1cc(=O)n(-c2nc3ccccc3s2)[nH]1 36.2%
O=C1C2CCCN2C(=O)N1CCCCN1CCN(c2cccc(C(F)(F)F)c2)CC1 (centres undefined) 106%
O=C(CNC(=O)C(c1ccccc1)c1ccccc1)N/N=C\c1ccc2c(c1)OCO2 34.6%
CCS(=O)(=O)Nc1cccc(-c2cc(-c3ccccc3)c3cc(C)ccc3n2)c1 30.3%
CCCCCOC(=O)NCCOC(=O)Nc1ccc(C(=O)OCC)cc1 33%
O=C(CCCNS(=O)(=O)c1cccc2nsnc12)NCCN1CCN(c2ccccc2F)CC1 78.8%
O=C(CCNS(=O)(=O)c1ccccc1)NCCSc1ccc(Br)cc1 45.1%
Cc1cc(C)n(-c2nnc(C)n2NC(=O)c2cccc(Cl)c2)n1 46.8%
CN(C)S(=O)(=O)c1cccc(NC(=S)NCc2ccc3c(c2)OCO3)c1 51.6%
CCCC(C)C(=O)OCC(=O)Nc1c(Br)cc(C)cc1Br (centres undefined) 39.9%
CC(C)=CCC/C(C)=C/C(=O)O 55.4%
CCC(C)(C)NC(=O)/C=C/c1cc(OC)c(OC)c(S(=O)(=O)N2CCc3ccccc32)c1 40.9%
CCOC(=O)CNC(=O)CSc1nnc(COc2ccc(Cl)cc2)n1CC 32.9%
COC(=O)c1c(C)[nH]c(C(=O)/C=C/c2ccc(Cl)cc2)c1C 40.8%
CC(=O)N/C(=C/c1ccc(Cl)cc1)C(=O)NCCc1c[nH]c2ccccc12 31%
CNCC(O)c1ccc(O)c(O)c1 (centres undefined) 84.7%
